Laboratory results reported in PubChem BioAssay AID873 (PCMD, 2007).
About 1,300 (0.62%) of roughly 210,000 compounds were called active. For the sample, actives were picked, then their nearest neighbours and some compounds at random. Values without a mark were called inactive.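 The calls were made as follows: active = inhibition of 40% or more; inactive = the rest.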

Target: Kallikrein-5 (Homo sapiens) (UniProt Q9Y337)
Assay: inhibition of kallikrein 5 (hK5) activity – biochemical, 1536-well, primary screen (AID 873);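 also: 0% = enzyme controls without compound and 100% = no-enzyme blanks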
Settings: recombinant hK5, fluorogenic AMC substrate cleavage; at 5 µM; stronger effect = higher value

Sequence of Kallikrein-5 (Homo sapiens) (Q9Y337 67-293 limits assumed): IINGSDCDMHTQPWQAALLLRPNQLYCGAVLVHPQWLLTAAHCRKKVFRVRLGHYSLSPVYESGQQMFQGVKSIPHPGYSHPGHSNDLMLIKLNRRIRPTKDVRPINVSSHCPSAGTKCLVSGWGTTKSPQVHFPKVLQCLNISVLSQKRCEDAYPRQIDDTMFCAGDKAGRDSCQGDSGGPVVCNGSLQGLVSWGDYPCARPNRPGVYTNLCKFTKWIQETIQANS

SMILES | inhibition
CC1(C)CCSC(/C=C/c2ccccc2)=N1 | -4.94%
CCc1nc2sc(C(=O)O)c(N)c2c2c1CCCC2 | -8.59%
O=C(O)Cc1ccc(-c2ccccc2)cc1 | -3.86%
CSc1ccccc1C(=O)Nc1cccc(C(C)=O)c1 | 45% (active)
C/C(=N\NC(=O)c1nc(C)cc(C)n1)c1ccccc1 | -8.77%
COCc1cc(=O)[nH]c(SC)n1 | 4.7%
CCN1C(=O)/C(=c2\s/c(=C3\Sc4ccccc4N3C)c(=O)n2C)N(C)C1=S | 2.3%
COC(=O)c1nc(NC(=O)c2ccc(Cl)cc2)n[nH]1 | -14.4%
COc1cccc(C2Nc3cccc4cccc(c34)N2)c1 | -0.21%
CCN1CCN(CCCCOc2ccccc2F)CC1 | -9.3%
S=C(NCCc1ccccc1)Nc1ccccc1 | 2.79%
O=C(CS(=O)(=O)c1cn(Cc2ccc(Cl)cc2)c2ccccc12)N1CCOCC1 | 47% (active)
O=[N+]([O-])c1cccc2ncccc12 | -1.14%
O=C(c1cnn2ccccc12)N1CCc2ccccc21 | 68.7% (active)
Cc1ccc(-c2csc(SCC(=O)Nc3cc(C)on3)n2)cc1 | -2.17%
O=C(Nc1ccccc1F)c1ccccc1-c1ccccc1 | -10.7%
Cc1cc(C(=O)NCCc2ccc(Cl)cc2)n(-c2ccccc2)n1 | 0.87%
Cc1nc(N2CCCC2C(=O)O)c2oc3ccccc3c2n1 (stereo unspecified) | -6.49%
O=c1c(Cl)c(NC2CC2)cnn1-c1ccccc1 | -14.4%
CCS(=O)(=O)c1cc([N+](=O)[O-])c(Sc2ccccc2N)s1 | 3.91%
Cc1coc2cc3oc(=O)c(CCC(=O)O)c(C)c3cc12 | -1.04%
O=C(NN1C(=O)C2C3C=CC(C4CC34)C2C1=O)c1ccc(Cl)cc1 (stereo unspecified) | -4.1%
COC(=O)c1ccc(CN2CCC(CO)(Cc3ccc(OC)cc3)CC2)cc1 | -3.09%
CCCN(CC(=O)Nc1ccccc1C)C(=O)c1cc(=O)[nH]c2ccccc12 | 45.5% (active)
Cc1ccc(Nc2c3c(nc4ccccc24)CCC3)cc1 | -1.22%
COC(=O)c1noc(C)c1-c1ccnn1C(=O)c1ccc(Cl)cc1 | 14.2%

SMILES | inhibition
Clc1ccc(-c2cc(-c3ccccn3)on2)c(Cl)c1 | -3.93%
CCOc1ccc(CN(Cc2ccco2)C(c2cccs2)c2nnnn2C(C)(C)C)cc1 (stereo unspecified) | 9.28%
COc1ccc(C(=O)c2oc3ccc(Br)cc3c2NC(C)=O)cc1 | -25.1%
COC(=O)C1=C(C)NC(=O)NC1/C=C/c1ccccc1 (stereo unspecified) | -24.4%
C=CCOC(=O)C1=C(C)N=C2SCCC(=O)N2C1/C=C/c1ccccc1OC (stereo unspecified) | 1.43%
COc1cc(C(=O)N2CCN(C/C=C/c3ccccc3)CC2)cc(OC)c1C | 46.4% (active)
COc1cc(C)nc(N2CCCC(C(=O)NCC(C)C)C2)n1 (stereo unspecified) | 61.5% (active)
COc1ccccc1-n1cnc2cc(NS(=O)(=O)c3ccccc3)ccc21 | 53.3% (active)
Cc1ccc(Oc2nc(-c3ccccn3)nc3ccccc23)cc1 | -11.3%
COCCCNC(=O)c1ccc2c(c1)ncn2-c1ccccc1OC | -11.7%
C/C(=N/NC(=O)CN1CCN(S(=O)(=O)c2ccc(Br)cc2)CC1)c1ccncc1 | 1.01%
Cc1nc(COc2cccc(Cl)c2)sc1C(=O)/C=C/N(C)C | 0.93%
O=C(Nc1ncccn1)c1cccs1 | -0.12%
O=C(OCN1C(=O)c2ccccc2C1=O)/C(=C\c1ccco1)NC(=O)c1ccccc1 | 41.6% (active)
COCCNC(=O)Cn1cc(C(=O)c2cccs2)c2ccccc21 | -5.68%
NC(=O)Cc1ccc2sc(-c3ccccc3)nc2c1 | 29.8%
CCOCCCNCc1ccc(OCc2ccc(F)cc2)c(OC)c1 | -4.94%
O=C(Nc1ccc(S(=O)(=O)N2CCOCC2)cc1)c1ccc2ncsc2c1 | 6.27%
Cc1cc(F)ccc1NC(=O)C(C)n1c2ccccc2c2nc(=O)cc(C)n21 (stereo unspecified) | 0.22%
CNC(=O)C(NC(=O)c1ccccc1)=C(C)C | 0.73%
Cc1ccc(C(O)P(=O)(OC(C)C)c2ccc(N(C)C)cc2)cc1 (stereo unspecified) | -0.37%
Clc1ccc(-c2ncc3ccccn23)c(Cl)c1 | 2.07%
O=C(O)/C=C/c1cn(Cc2ccccc2)nc1-c1cccs1 | -5.27%
CC12CN(NC(=O)c3ccc(Cl)cc3)C3(C#N)CC1CCC23C (stereo unspecified) | 78.4% (active)
CSc1nnc(-c2ccc(C(F)(F)F)cn2)o1 | 2.93%
Cn1c2c(c(=O)n(C)c1=O)[C@@H]1c3c(ccc4ccccc34)OC[C@@H]1CO2 | 21.4%

SMILES | inhibition
C[C@@H](NC(=O)OC(C)(C)C)c1nnc(S(=O)(=O)Cc2ccccc2)o1 | -1.93%
CN1CCN(S(=O)(=O)c2cccc(C(=O)O)c2)CC1 | -1.38%
COC(=O)c1nc(NC(=O)c2ccccc2)n[nH]1 | 45% (active)
Cc1nc2nc(SCC(=O)c3ccccc3)[nH]c2cc1Br | 1.2%
O=S(=O)(c1ccc(NC(=S)NN=C(C2CC2)C2CC2)cc1)N1CCOCC1 | -9.15%
CC1C(=O)NC(=O)C1c1ccccc1 (stereo unspecified) | 1.86%
NC(=O)N1CCc2ccccc21 | -6.77%
Cn1nccc1NS(=O)(=O)c1ccc(F)cc1 | 8.38%
COc1ccc(C(C(=O)NC(C)(C)C)N(C(=O)Cn2nnc3ccccc32)c2ccc(C(C)=O)cc2)cc1O (stereo unspecified) | -4.08%
CS(=O)(=O)c1ccc(Cl)c(NC(=O)Nc2ccccc2)c1 | 15.8%
Cc1cc(=O)oc2cc(OCC(=O)Nc3nnc(C4CC4)s3)ccc12 | 5.43%
CC1CC(C)(C)n2c(O)c(N=NC(N)=S)c3cccc1c32 (stereo unspecified) | 50.7% (active)
O=C(Cn1c[n+](CC(=O)c2ccc([N+](=O)[O-])cc2)cn1)c1ccc([N+](=O)[O-])cc1 | -1.7%
Cc1oc(CC(C)C)c(CN2CCCC2)c1C(=O)O | 40.4% (active)
CCn1c2ccccc2c2cc(CC(N)=O)ccc21 | 0.83%
O=C(c1cccc(C(=O)N2CCc3ccccc32)n1)N1CCc2ccccc21 | -28.7%
Cc1cccc(NC(=O)/C(=C\c2ccco2)NC(=O)c2ccccc2)c1 | -17.2%
Cc1ccc(-c2csc(NC(=O)c3cccs3)n2)cc1 | -16.5%
O=C(CNC(=O)c1cc(=O)[nH]c2ccccc12)Nc1ccc(F)c(F)c1 | 5.97%
COc1ccc(/C=C/c2nnc(NC(=O)C(C)C)s2)cc1 | 0.65%
CCN(CC)S(=O)(=O)c1ccc(NC(=O)CN(c2cccc(F)c2)S(C)(=O)=O)cc1 | -2.67%
O=C(CN1CCN(C/C=C/c2ccccc2)CC1)Nc1ccc(F)cc1F | 0.73%
C=CCn1c(SCC(=O)c2ccc(Br)cc2)nnc1C(C)NC(=O)Cc1ccc(OC)cc1 (stereo unspecified) | 53% (active)
CCS(=O)(=O)NCCc1ccc(OC)c(OC)c1 | -7.94%
O=C(O)CCn1cc(/C=C/C(=O)c2ccc(Cl)cc2)c(-c2cccc(Br)c2)n1 | 121% (active)
Cc1ccc(Nc2nc(Cl)c(C=O)s2)cc1 | 0.92%

SMILES | inhibition
COc1ccc(-c2noc(-c3ccc(C)cc3)n2)cc1 | -5.34%
CC(C)c1nc(SCC(=O)NC(=O)NC(C)(C)C)n[nH]1 | -0.71%
Cc1onc(C(=O)NN)c1-c1csc(COc2ccccc2)n1 | -6.54%
O=C(O)C#Cc1cccc2ccccc12 | 42.9% (active)
COc1ccc(OC)c(-n2c(-c3ccn[nH]3)n[nH]c2=S)c1 | -4.85%
O=C(CN1CCN(Cc2ccccc2)CC1)NC(c1ccccc1)c1ccccc1 | -1.99%
C=CCn1c(SCCOc2ccc(OC)cc2)nnc1C(NC(=O)c1ccc(OC)cc1)C(C)C (stereo unspecified) | 2.79%
COC(=O)c1oc2ccc(Br)cc2c1NC(C)=O | 41.8% (active)
O=C(CSc1nc2c(cnn2-c2ccc(F)cc2)c(=O)[nH]1)N1CCCCCC1 | 68.2% (active)
CC1CC(C)CN(S(=O)(=O)c2cccc(C(=O)N3C(=O)c4cccc(N)c4C3=O)c2)C1 (stereo unspecified) | 83.1% (active)
COc1ccc(CNCCCO)cc1OC | 46.4% (active)
COc1cccc(N(CC(=O)Nc2cccc(F)c2)S(C)(=O)=O)c1 | 2.06%
COC(=O)c1scc(S(=O)(=O)C(C)(C)C)c1-n1cccc1 | -2.13%
O=S(=O)(NCc1ccco1)c1cnc(Cl)c(Cl)c1 | 18.9%
O=C(NNC(=O)c1csc(-c2cccnc2)n1)Nc1ccc(Cl)cc1 | -0.51%
COc1cc(OC)cc(/C(N)=N/O)c1 | -2.69%
Cc1ccc(-c2nc(SCC(=O)Nc3ccccc3OC(F)F)c3c(C)c(C(=O)O)sc3n2)cc1 | 0.7%
CSc1nc(-c2ccco2)nn1C(=O)c1ccccc1Cl | 52.2% (active)
O=C(O)c1ccccc1-c1ccccc1C(=O)Nc1cccc2ccccc12 | 3.53%
COCCNc1nc(-c2ccccc2)nc2c1oc1ccccc12 | 1.99%
CS(=O)(=O)N(CC(=O)Nc1ccc(F)cc1F)c1cccc([N+](=O)[O-])c1 | 62.8% (active)
CCCNc1c(N)c(=O)c1=O | -0.24%
Cc1ccc(Oc2cnn(-c3ccccc3)c(=O)c2Br)cc1 | -20.9%
